From PubChem
CHT allo act – allosteric activators of human choline transporter CHT; Q9GZV3; CHT-expressing cells, membrane potential dye, choline EC20; hits give high values; LV-AA mutant CHT in HEK293 cells; B-score at 10 µM; 0.49% of 310,000 active; AID 488977;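 active = initial fluorescence not abnormally high and integrated response B-score, plate-corrected, over 3 SD above library mean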
Target sequence (Q9GZV3 whole entry, looked up): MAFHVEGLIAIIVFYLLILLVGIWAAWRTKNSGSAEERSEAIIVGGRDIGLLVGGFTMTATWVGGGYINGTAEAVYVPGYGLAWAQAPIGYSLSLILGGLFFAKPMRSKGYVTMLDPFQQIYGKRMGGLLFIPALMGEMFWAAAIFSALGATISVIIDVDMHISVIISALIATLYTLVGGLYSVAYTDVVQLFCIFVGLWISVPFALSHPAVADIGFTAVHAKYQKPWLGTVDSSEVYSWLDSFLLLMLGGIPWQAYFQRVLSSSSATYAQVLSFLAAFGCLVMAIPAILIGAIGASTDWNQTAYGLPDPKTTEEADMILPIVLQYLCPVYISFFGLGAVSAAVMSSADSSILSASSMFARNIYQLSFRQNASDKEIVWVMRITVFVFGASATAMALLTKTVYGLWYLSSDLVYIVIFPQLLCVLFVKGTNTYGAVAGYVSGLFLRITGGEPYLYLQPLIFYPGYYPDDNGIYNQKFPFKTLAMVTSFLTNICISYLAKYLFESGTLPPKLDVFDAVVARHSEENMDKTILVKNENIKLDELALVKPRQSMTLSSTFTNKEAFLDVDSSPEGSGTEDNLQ
IDE cell activ – boosts human insulin-degrading enzyme activity in HEK cells. P14735. FAbeta-B cleavage, fluorescence polarization; 0% vehicle, 100% cell-free pure enzyme wells. activation, % at 5.96 µM. 0.073% of 340,000 active. AID 493087;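 active = activation above the mean of all tested compounds plus 3 SD, set per screening campaign, cut at about 17% in these data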
IDE cell inh – cellular human IDE inhibition; HEK cells, FAbetaB cleavage, fluorescence polarization; inhibition, % at 5.59 µM; 0.41% of 320,000 active;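 active = percent inhibition above the average of all tested compounds plus 3 SD, set per screening campaign, cut at about 16% in these data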;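 also: IDE supplied by intact live HEK cells; FP after avidin binding of uncleaved biotin substrate so inhibition keeps polarization high; 0% = DMSO wells and 100% = 60 µM reference IDE inhibitor Ii1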
TMEM16A inh – inhibitors of mouse TMEM16A calcium-activated chloride channel | Q8BHY3 | normalized B-score (activity score, 25-100; higher = stronger inhibition) at 10 µM | HEK293 TMEM16A/YFP iodide influx fluorescence, ionomycin | 1.2% of 310,000 active;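 active = ratio plate-corrected score three or more library SD toward inhibition, starting fluorescence score within five deviations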;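 also: score derived from kinetic fluorescence span divided by baseline fluorescence per well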
ANO1 activ – activators or potentiators of mouse TMEM16A chloride channel. Q8BHY3. HEK293 TMEM16A/YFP-H148Q/I152L, iodide quench fluorescence; hits give low values. B-score at 10 µM. 0.3% of 340,000 active. AID 623877;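 active = fluorescence-ratio B-score plate-corrected deviation score at least 3 library SD below zero, with starting fluorescence score within 5 deviations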;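 also: channel opened by trigger with iodide after compound preincubation; score built on the fluorescence ratio of max minus min over baseline; more negative score means more quench and so TMEM16A activation or potentiation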
CHT block – inhibitors of human choline transporter CHT; Q9GZV3; CHT-expressing cells, membrane potential dye, choline response; hits give low values; B-score at 10 µM; 0.86% of 310,000 active;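 active = B-score over 3 SD under the library average, and starting fluorescence ratio not unusually high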;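 also: choline stimulus applied at its EC90 after an EC20 pre-addition; B-score computed on integrated fluorescence ratio after choline addition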
CHT block conf – human CHT inhibition, confirmatory screen. CHT-expressing cells, choline membrane potential dye; LV-to-AA substituted CHT, HEK293 cells. 70% of 2,400 active. AID 493221. shares compounds with CHT block. CHT activity remaining % of control (hits give low values), % at 10 µM;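 active = choline transporter activity left, mean of duplicates at 10 µM, below buffer-only control mean minus 3 SD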;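 also: depolarization triggered by choline at its EC90 following an EC20 pre-addition; 0% = hemicholinium-3 full block and 100% = buffer-only control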
HEK293 MPD ctr – counter-screen for CHT inhibitors: effect in parental HEK293 cells | shares compounds with CHT block | membrane potential dye, choline response; active = decrease or increase beyond buffer ±3SD | membrane potential ratio readout (active if shifted either direction beyond buffer ±3SD; no single direction) at 10 µM | 4% of 2,400 active;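 also: parental cells lack the transporter so any hit is non-specific; ratio is peak minus trough fluorescence over baseline after EC90 choline challenge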
Numbers without * were called inactive; i = inactive; · = no result shown. An excerpt weighted towards active compounds, which were near 2.7% of everything screened.

SMILES	CHT allo act	IDE cell activ	IDE cell inh	TMEM16A inh	ANO1 activ	CHT block	CHT block conf	HEK293 MPD ctr
CCCN(CCC)C(=O)Cn1c(=O)c2sccc2n2c(=S)sc(-c3ccccc3)c12	i	9.8	1.4	i	i	i	·	·
CCCOc1ccc(C(=O)NNC(=S)NC(=O)c2cccs2)cc1	i	-4.5	3.0	100*	i	-9.45*	i	i
COCCCn1c(SCC(=O)Nc2sc3c(c2C#N)CCCC3)nnc1-c1ccncc1	i	-0.5	-0.7	i	i	-5.45*	62.2%*	i
CC(=O)[C@@H]1[C@@H](C)N(Cc2ccccc2)C(=O)N[C@H]1c1cccc(C(F)(F)F)c1	i	-0.3	-2.8	i	i	i	·	·
CCN(CC)CCCN1C=C2C(=O)C(C)(OC(=O)CCC(=O)OC)C(=O)C=C2C=C1C1CC1 (configuration not stated)	i	-4.5	-1.4	i	i	-5.75*	45.4%*	i
COC(=O)CCC(=O)OC1(C)C(=O)C=C2C=C(C3CC3)N(CC3CC3)C=C2C1=O (configuration not stated)	i	0.2	6.0	i	i	i	·	·
NS(=O)(=O)c1ccc(NC(=O)COc2ccc(Cl)cc2)cc1	i	3.0	3.7	i	i	i	·	·
COc1cc2c(cc1OC)C(c1cccs1)N(C(=O)c1cccnc1)CC2 (configuration not stated)	i	-11.7	-2.0	i	i	-5.74*	i	i
CCCCn1c(N)c(N(CCOC)C(=O)CC(NC(=O)c2ccccc2)c2ccccc2)c(=O)[nH]c1=O (configuration not stated)	i	-0.9	-3.8	i	i	i	·	·
O=C(CSc1n[nH]c(-c2ccccc2)n1)Nc1ncc(Br)cc1Br	i	-8.5	3.9	i	i	-6.53*	56.7%*	i
O=C(C1Cc2ccccc2CN1S(=O)(=O)c1ccc(F)cc1)N1CCCCC1 (configuration not stated)	i	7.7	1.8	i	i	-6.29*	3.1%*	i
CC(=O)C1=C(O)C(=O)N(Cc2ccccc2)C1c1ccccc1F (configuration not stated)	i	-2.2	0.9	i	i	-8.36*	i	i
NC(=O)CCCn1c(C(=O)c2cc(Cl)c(N)c(Cl)c2)c2ccc([N+](=O)[O-])cc2[n+]1[O-]	i	-0.1	1.7	i	i	-8.81*	16.6%*	i
CCCCn1c(=NC(=O)c2ccco2)c(C(=O)OCC)cc2c(=O)n3ccccc3nc21	i	2.0	-0.5	i	i	i	·	·
COc1ccc(N(CC(=O)NCc2ccco2)C(=O)CCC(=O)Nc2nccs2)cc1	i	0.2	0.4	i	i	i	·	·
COCCn1c(SCC(=O)N2CCCc3ccccc32)nc2ccccc2c1=O	i	-3.8	9.7	i	i	-5.24*	i	i
COCCOC(=O)C1=C(C)NC(=O)NC1c1cccc2ccccc12 (configuration not stated)	i	-6.2	2.1	i	i	i	·	·
COc1ccc(OCC(=O)N2CCN(c3nnc(-c4ccccc4)c4ccccc34)CC2)cc1	i	-3.9	-0.8	i	i	i	·	·
NS(=O)(=O)c1ccc(NCc2ccccc2OCc2ccccc2F)cc1	i	-5.0	6.1	i	i	i	·	·
COc1c2ccoc2cc2oc(C)cc(=O)c12	i	1.5	0.2	i	i	i	·	·
O=C(Cn1[nH]c(=O)c2ccccc2c1=O)N1CCN(S(=O)(=O)c2ccc(Cl)cc2)CC1	·	-2.1	5.2	·	i	·	·	·
C=CC(C)(C)c1c2occc2c(O)c2ccc(=O)oc12	·	4.4	0.1	·	i	·	·	·
CCC(=O)c1ccc(OCC(=O)OCC(=O)N2c3ccccc3NC(=O)C2(C)C)cc1	i	-1.6	8.9	i	i	i	·	·
COCCn1c(SCC(=O)Nc2ccccc2C(F)(F)F)nc2ccccc2c1=O	i	0.7	0.0	i	i	-5.32*	i	i
O=C(COC(=O)c1n[nH]c(=O)c2ccccc12)Nc1ccccc1	·	6.1	·	·	i	·	·	·
SMILES	CHT allo act	IDE cell activ	IDE cell inh	TMEM16A inh	ANO1 activ	CHT block	CHT block conf	HEK293 MPD ctr
Cc1ccc(S(=O)(=O)NCC(=O)OCCOc2cccc(Cl)c2)cc1	·	0.0	-2.7	·	i	·	·	·
O=C(CN1C(=O)NC2(CCCc3ccccc32)C1=O)N1CCc2ccccc2C1 (configuration not stated)	i	3.4	7.3	i	i	-6.09*	34.0%*	i
Cc1cc(C)c(NC(=O)c2ccc(CN3CCc4ccccc4C3)cc2)c(C)c1	i	1.7	5.7	i	i	-11.4*	18.4%*	i
Cc1ccc(NC(=O)CN(C)C(=O)COC(=O)CNS(=O)(=O)c2ccc(Br)cc2Cl)cc1	i	1.5	0.5	i	-8.12*	-6.27*	66.5%*	i
COc1ccccc1C(=O)OCC(=O)Nc1ccccc1OC(F)F	i	8.9	0.8	i	i	-7.83*	i	i
CCOC(=O)c1c(C)[nH]c(C(=O)Cn2nnc(-c3ccccc3)n2)c1C	i	-0.2	5.9	i	i	i	·	·
O=S(=O)(c1ccccc1)N1CCCCC1CCc1ccccc1 (configuration not stated)	·	1.6	·	·	i	·	·	·
N=C(N)SCc1ccccn1	i	3.5	6.0	i	i	-5.94*	33.4%*	i
O=C(Nc1nccs1)C1CCN(S(=O)(=O)c2ccc(F)cc2)CC1	i	-5.8	0.9	i	i	i	·	·
CCCOc1ccc(C(C)=O)cc1CC(C(=O)OCC)C(=O)OCC	i	1.7	-2.2	i	i	-5.02*	i	i
Cc1ccc(NCc2nc(SCC(=O)Nc3ccccc3)n[nH]2)cc1	i	9.2	2.4	i	i	i	·	·
Cc1ccc(S(=O)(=O)N2CCCCC2)cc1NC(=O)C1CC(=O)N(c2ccc3c(c2)OCCO3)C1 (configuration not stated)	i	0.7	6.7	i	i	i	·	·
O=C(c1cc(COc2ccc(F)cc2Cl)on1)N1CCC(c2ccncc2)CC1	i	-3.5	13.1	25*	i	-6.46*	55.9%*	i
Cc1ccc(S(=O)(=O)N2CCCCC2)cc1NC(=O)CSc1nncn1-c1ccccc1	i	-4.2	8.1	i	i	-6.14*	40.8%*	i
COc1ccc(C2SCC(=O)N2CCc2ccc(OC)c(OC)c2)cc1 (configuration not stated)	i	-0.9	-1.6	i	i	-6.01*	42.5%*	i
COCCNC(=O)CCN1N=C(c2ccccc2)CCC1=O	i	2.9	1.8	i	i	i	·	·
